We go through nine molecules from PubChem BioAssay (NCATS).

The structures appear in SMILES notation. Where “and” joins values, the source holds several entries; their conditions need not be identical. Equal entries are not always repeated. Records with an inconclusive call do not appear. A number with no mark means an inactive call. Calls come from the whole dose curve; as a rule, active = well fitted inhibition curve with a large enough effect; inconclusive = small, poorly fitted or top-dose-only effect; inactive = flat fitted curve, though single readings scatter.
% is set by controls: 0 for no effect and ±100 for the full control effect.

This assay concerns KB-3-1. The assay can be described thus: Cytotoxic Profiling of Annotated Libraries Using Quantitative High-Throughput Screening (AID 1296008). Note: nearly all actives have a fitted effect of over 60% in size. The following applies: Five cell lines viability, CellTiter-Glo ATP luminescence, 48-72 h; max response: hits give low values. The method, boiled down: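 Cytotoxicity was measured as CellTiter-Glo ATP luminescence, read after 10 min at room temperature. Compound treatment of the cells lasted 48 or 72 hr at 37 degrees Celsius in a qHTS format.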
As for `CCOC(=O)COc1ccc2c(C)c(CCN(CC)CC)c(=O)oc2c1`, the max response is -7.36%.
In the case of `COc1ccc(C2NC(=S)N3C(c4ccc(OC)c(OC)c4)NC(=S)N23)cc1OC` (centres undefined), the max response is -2.1%.
For `O=C(Cn1cnnn1)N[C@@H]1C(=O)N2C(C(=O)O)=C(CSc3nncs3)CS[C@H]12` the value was -22.7% and -13.7%; for `CCCCCCCCCCCCCCCC(=O)OCCC1CCN(CCCN2c3ccccc3Sc3ccc(S(=O)(=O)N(C)C)cc32)CC1`, -4.82%.
For `O.O=C([O-])CC([S-])C(=O)[O-].[Au+].[Na+].[Na+]` (centres undefined) the value was -7.82%.
The figure for `NCCCC(=O)O` is 2.75%.
On to `C=C1CC2C3CCC4=CC(=O)C=C[C@]4(C)[C@@]3(F)[C@@H](O)C[C@]2(C)[C@@]1(O)C(=O)COC(C)=O` (some centres undefined), for which the max response is 3%.
The figure for `O=C(CO)[C@@H](O)[C@H](O)[C@H](O)CO` is -8.15%.
For `CC(C)(S)C(=O)N[C@@H](CS)C(=O)O` the value was -0.209% and -15.2%.
